The campaign covered roughly 190,000 compounds. About 1,300 (0.68%) were called active. This excerpt belongs to a sample that is enriched for actives. A number with no mark means an inactive call. Rule as the data show it: active = inhibition above about 50%; inactive = the rest.

For the assay, the target named is Mannose-6-phosphate isomerase (Homo sapiens) (UniProt P34949). In words: human PMI inhibitors, high substrate, primary screen, biochemical, fluorescence intensity, high mannose 6-phosphate (AID 1220). Conditions: recombinant PMI enzyme, coupled fluorescence intensity; at 20 µM; stronger effect = higher value.
Sequence of Mannose-6-phosphate isomerase (Homo sapiens) (P34949 whole entry, looked up): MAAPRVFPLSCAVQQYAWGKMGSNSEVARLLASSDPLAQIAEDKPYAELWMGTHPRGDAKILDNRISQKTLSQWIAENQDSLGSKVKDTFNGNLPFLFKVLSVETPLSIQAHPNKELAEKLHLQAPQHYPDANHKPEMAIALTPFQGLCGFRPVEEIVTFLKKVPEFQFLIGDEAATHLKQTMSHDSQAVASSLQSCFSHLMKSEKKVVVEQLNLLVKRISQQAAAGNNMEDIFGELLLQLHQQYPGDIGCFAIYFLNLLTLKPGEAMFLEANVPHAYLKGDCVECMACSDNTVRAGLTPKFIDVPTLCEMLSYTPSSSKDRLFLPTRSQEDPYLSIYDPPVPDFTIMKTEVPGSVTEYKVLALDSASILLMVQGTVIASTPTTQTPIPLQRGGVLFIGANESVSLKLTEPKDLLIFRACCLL
Turning to `O=[N+]([O-])c1ccc(-c2ccc(C=Nc3cccc4ccccc34)o2)cc1`, the inhibition was 70% (active).
Regarding `O=C(COC(=O)c1ccc2c(=O)n3c(nc2c1)CCC3)NC1CCS(=O)(=O)C1` (centres undefined), the inhibition was -5.4%.
Consider `Cc1ccc(Nc2nc(-c3c(C)nc4ccccn34)cs2)cc1`, for which the inhibition is 57.1% (active).
With `O=C(Cn1cnc2c(nnn2Cc2ccc(F)cc2)c1=O)NCc1ccc(F)cc1`, the inhibition is -6.8%.
`O=[N+]([O-])c1ccc2cn[nH]c2c1`: the inhibition was 1.3%.
In the case of `CCC12CN3CC(CC)(CN(C1)C3c1c(O)ccc3ccccc13)C2=O` (centres undefined), the inhibition was 27.9%.
Regarding `N#CC1=C(N)N(c2ccccc2C#N)C2=C(C(=O)CCC2)C1c1ccsc1` (centres undefined), the inhibition was 19.7%.
Regarding `Clc1cccc(Cl)c1CNc1ccc(N2CCCC2)cc1`, the inhibition is 84.4% (active).
In the case of `Cc1cccc(NC2=C/C(=N/S(=O)(=O)c3cccs3)c3ccccc3C2=O)c1` it was 56.8% (active).
For the compound `C=CCOc1c(Br)cc(CNc2ccc(NC(=O)C(C)C)cc2)cc1OCC`, the inhibition was 22.7%.
In the case of `COc1ccc(NCc2ccc(OC)c(OC)c2)cc1` it was 60.3% (active); in that of `O=C(O)CNc1nc(Cl)ccc1[N+](=O)[O-]`, 13.4%; in that of `Cc1ccc(OCCC(=O)Nc2ccc(C)c(F)c2)cc1`, 16.2%.
For the compound `CNC(=O)c1ccc(-c2sc3nc(N4CCOCC4)c4c(c3c2N)CC(C)(C)OC4)o1`, the inhibition is 48.4%.
Under `COc1cc2c(cc1OC)CN(Cc1cc(OC)c(O)c(OC)c1)CC2` stands 69.5% (active); under `CN(C)C(=O)C1(c2ccccc2)CCN(S(=O)(=O)c2ccccc2)CC1`, 14.9%.
As for `O=c1c2ccccc2sn1-c1ccccc1`, the inhibition is 62.8% (active).
Under `Cc1cc(NC(=O)CN2CCN(S(=O)(=O)c3ccc(Cl)cc3)CC2)no1` stands 2.2%.
Under `COc1cc(C2C(C#N)=C(C)NC(C)=C2C#N)cc(OC)c1OC` stands 2%; under `c1ccn2c(Cc3nnc4ccccn34)nnc2c1`, -7.1%; under `CCCS(=O)(=O)c1c(S(=O)(=O)CCC)c2ccc(C(N)=O)cn2c1C(=O)c1ccc(OC)cc1`, 14%.
In the case of `O=C(c1ccc(Br)o1)N1CCN=C1SCc1cccnc1`, the inhibition is 2.2%.
Under `CC(C)CCNC(=O)C(CC(C)C)N(Cc1ccc2c(c1)OCO2)C(=O)c1snc(C(N)=O)c1N` (centres undefined) stands 51% (active); under `CC1(C)CC(=O)C2=C(C1)Nc1cc(C(=O)c3ccccc3)ccc1NC2c1ccccn1` (centres undefined), -4.3%; under `O=C(CCCN1C(=O)/C(=C\c2ccco2)SC1=S)Nc1ccc2ccccc2c1`, -8.1%.
In the case of `CCC(=O)Nc1cc(Cl)ccc1C(=O)O`, the inhibition is -13.8%.
In the case of `O=C1C(Cl)=C(NCCCO)C(=O)c2ccccc21` it was 2.8%; in that of `O=C(Nc1cccc(NC(=O)c2cccs2)c1)c1cccnc1`, 50.8% (active).
With `COC(=O)CN(C)C(=O)CC1C(=O)NCCN1CC(C)(C)C` (centres undefined), the inhibition was 56.5% (active).
In the case of `Nc1ccccc1C(=O)N=Nc1[nH]c(N)c2ccccc12` it was 9.9%; in that of `CCOC(=O)N1CCN(C2=Nc3cccc4cccc2c34)CC1`, 58.5% (active); in that of `COc1cccc(C(=O)N2CCN(Cc3ccccc3[N+](=O)[O-])CC2)c1`, -13.8%.
With `O=C(/C=C\NCC(=O)c1ccccc1)c1ccc(F)cc1`, the inhibition is -70.8%.
In the case of `COCCn1nnnc1C(C(C)C)N1CCSCC1` (centres undefined) it was -8%.
In the case of `CCOC(=O)c1cc(C(=O)c2ccccc2O)cn2c(=O)c3c(C)c(C)sc3nc12` it was 16.1%; in that of `CC1CCCCC1N1CCN(C(=O)c2cccc(F)c2)CC1` (centres undefined), -10.5%.
In the case of `CCOC(=O)c1c(C)oc2ccc(O)cc12` it was 2.8%; in that of `Cc1ccc(OCCOc2ccc(Br)cc2/C=N\NC(N)=O)cc1`, 4%; in that of `COc1cc(SC)ccc1C(=O)N1CCN(c2ccc(O)cc2)CC1`, 55.8% (active).
On to `Cc1ccccc1C(=O)Nc1ccc2c(C#N)c3nc4ccccc4nc3n2c1`, for which the inhibition was 6.1%.
In the case of `CC(NC(=O)C1CCCN(S(=O)(=O)c2cnc[nH]2)C1)c1ccccc1` (centres undefined) it was -0.1%; in that of `COCCNCC1C(Oc2ccc(Cl)cc2)C(=O)N1c1ccccc1C` (centres undefined), 50.7% (active); in that of `N#Cc1cc(Cl)c(N2CCOCC2)cc1C#N`, -7.2%.
Under `COc1cccc(C(=O)C2CCCN(C(=O)c3cccc(C#CC(C)(C)O)c3)C2)c1` (centres undefined) stands 13%; under `COc1cccc(CN2CCNC(=O)C2CC(=O)NCCn2ccc3ccccc32)c1OC` (centres undefined), 51.1% (active).
Consider `Cc1ccc(N2CSC3=C(C#N)C(c4cccs4)CC(=O)N3C2)cc1` (centres undefined), for which the inhibition is -74.9%.
Under `O=C(Nc1nc(-c2ccc(Cl)cc2Cl)cs1)c1ccc(OCC2CCCO2)cc1` (centres undefined) stands 11.1%.
Turning to `COc1ccc(OC)c2c1CCC2=O`, the inhibition is -2.6%.
In the case of `Oc1ccc(Br)cc1/C=N/Nc1nc(N2CCCCC2)nc(N2CCOCC2)n1` it was 20%; in that of `COc1ccc(C(=O)c2ccc(OC)c3cccc(O)c23)cc1OC`, 14.7%.
Under `CN(C)S(=O)(=O)c1ccc(NC(=O)N2CCOCC2)cc1` stands -1.8%; under `C=CCOc1cc(OC)c(OC)c(OC)c1`, 54.8% (active); under `O=C(NCC1CCCO1)C(=O)NCC(c1ccco1)N1CCN(c2ccccc2)CC1` (centres undefined), -4.7%.
Under `N#CC1=C(N)OC2=C(C(=O)CCC2)C1c1ccsc1` (centres undefined) stands -1.2%; under `O=C(Cn1cnc2ccccc2c1=O)Nc1ccc2c(c1)OCO2`, 1%.
For the compound `Oc1ccc(COCc2ccccc2)c2cccnc12`, the inhibition is 46.2%.
Under `COc1cc2c(=O)c(-c3ccc(O)cc3)coc2cc1OC1OC(CO)C(O)C(O)C1O` (centres undefined) stands 12.9%; under `COc1cccc(CN2CCN(C(=O)Nc3ccc([N+](=O)[O-])cc3)CC2)c1`, 10.7%; under `CCC(=O)NC(NC(=S)Nc1cccc2cccnc12)C(Cl)(Cl)Cl` (centres undefined), 37.8%.
On to `CC(C)(C)NC(=O)NC(=O)COC(=O)c1cccc(F)c1`, for which the inhibition was 10.3%.
In the case of `Cc1ccc(-c2nc(C)sc2CC(=O)OCC(=O)Nc2cccc([N+](=O)[O-])c2)cc1` it was -5.6%.
In the case of `CCOc1c(Cl)cc(CNc2ccc(S(N)(=O)=O)cc2)cc1OC` it was -2%; in that of `CCN=c1scc(C)n1/N=C/c1cc(Br)c(O)c(Br)c1`, -6.2%.
With `CCCC(=O)c1ccc(N2CCN(C(=O)c3ccc(Br)cc3)CC2)c(F)c1`, the inhibition was -2.3%.
Under `CCOC(=O)n1c(=O)n(Cc2ccc(Cl)c(Cl)c2)c2ccccc21` stands 12.4%; under `CCOC(=O)/C(C(=O)Nc1ccc(Br)cc1)=C1/NC(C)(C)Cc2ccccc21`, 3.4%; under `O=C1Nc2ccccc2Oc2cc([N+](=O)[O-])cc(Oc3ccccc3)c21`, -3.2%.
With `NC(=S)Nc1cccc2cc3ccccc3cc12`, the inhibition was -9%.
In the case of `Cc1ccc2cc(CCNC(=O)c3ccc(C)c([N+](=O)[O-])c3)c(=O)[nH]c2c1`, the inhibition is -17%.
In the case of `CCOC(=O)c1ccc(NC(=O)CSc2nnc(CNc3ccc(C)cc3)n2C)cc1` it was 11.2%; in that of `O=C(COC(=O)c1cccs1)NCc1ccco1`, -3.4%; in that of `N#CC1=C(N)Oc2c(sc3ccccc23)C1c1ccco1` (centres undefined), 53.1% (active).
As to `CN=c1scc(-c2ccccc2F)n1/N=C/c1ccc[nH]1`, the inhibition was -2.3%.
As to `Oc1c(CN2CCCCC2)cc(COCc2ccccc2)c2cccnc12`, the inhibition was 23.4%.
As to `Cc1ccc(NCCC(=O)c2cccc([N+](=O)[O-])c2)cc1`, the inhibition is 39.2%.
For `O=C(NCc1ccccc1)Nc1cccn(Cc2ccccc2Cl)c1=O`, the inhibition was 38.2%.
Under `O=C(c1ccc(N2CCOCC2)cc1[N+](=O)[O-])N1CCOCC1` stands 7.3%; under `Cn1c(C(=O)O)cnc1Sc1ncc(C(F)(F)F)cc1Cl`, -17.5%.
Under `CCOc1ccc(N=C(NN)c2ccc3ccccc3n2)cc1` stands -57.4%; under `COc1ccc2c(c1)C(C1C(=O)CCCC1=O)c1ccccc1O2` (centres undefined), 2.9%.
Regarding `OC(CNc1ccccc1)Cn1ccc2ccccc21` (centres undefined), the inhibition is 7.5%.
In the case of `c1ccc2c3c(cc(N4CCOCC4)c2c1)OC1(N2CCOCC2)CCCCC1O3` (centres undefined) it was 60.5% (active); in that of `O=C1C(Nc2ccccc2)=C/C(=N/S(=O)(=O)c2cccs2)c2ccccc21`, 40.7%; in that of `N#CCCn1cc(C(=O)N2CCOCC2)c(-c2ccc3c(c2)OCCO3)n1`, 5.1%.
As for `O=C1C(c2ccc(F)cc2)N(Cc2ccc3c(c2)OCO3)C(=O)CN1C1CCCC1` (centres undefined), the inhibition was 7.2%.
Take `O=C1c2ccccc2C(Nc2ccc3c(c2)OCO3)N1Cc1ccc2c(c1)OCO2` (centres undefined): the inhibition was 23.7%.
Under `O=C(COC(=O)Cc1ccccc1[N+](=O)[O-])NC1CCCC1` stands 55.4% (active); under `CCn1c(/C=N/c2nc3ccccc3n2C)nc2ccccc21`, 33.8%.
For `CCOc1cc(NC(=S)NCC2CCCO2)c(OCC)cc1NC(=O)c1ccccc1` (centres undefined), the inhibition was 17.7%.
In the case of `COc1cc(-c2cc(N)n(S(=O)(=O)c3ccccc3)n2)cc(OC)c1OC` it was -2.1%; in that of `COC(=O)c1ccc(NC(=O)COc2ccc(C3C(C#N)=C(N)Oc4c3ccc3ccccc43)cc2OC)cc1` (centres undefined), 15.5%.
In the case of `COc1ccc(Cn2c(N)c(C#N)c3nc4ccccc4nc32)cc1` it was 15.1%.
As to `O=C(CN1CCN(C2CCCCC2)CC1)Nc1ccc(Br)cc1`, the inhibition was -11.2%.
For the compound `O=C(CNC(=S)N(CCCN1CCOCC1)Cc1cccs1)N1CCCC1`, the inhibition was -5%.
Regarding `CCOc1ccc(NC(=O)CN2CCN(CC(=O)Nc3ccc4c(c3)OCCO4)CC2)cc1`, the inhibition is -12.8%.
In the case of `O=c1c(Cl)c(N/N=C/c2ccc(Br)cc2)cnn1-c1ccccc1` it was 4.9%; in that of `Cc1sc2nc(C(C)Nc3ccccc3N3CCOCC3)[nH]c(=O)c2c1C` (centres undefined), 26.7%; in that of `Cc1c(C(=O)OC2CCCC2)[nH]c2c1C(=O)CC(c1ccco1)C2` (centres undefined), 23.1%.
Under `O=C(N/N=C/c1ccc(-c2cccc([N+](=O)[O-])c2)o1)[C@H]1C[C@@H]1c1ccccc1` stands 8.6%.

For the origin of these results see PubChem BioAssay AID1220 (Sanford-Burnham Center for Chemical Genomics, 2008).
